Assay [1] concerns the target Mitogen-activated protein kinase kinase kinase kinase 4 (Homo sapiens) (UniProt O95819). The conditions noted are these: at 1 µM.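 Further: reported figure is an averaged inhibition value.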
In assay [2] the target is Dual specificity mitogen-activated protein kinase kinase 1 (Homo sapiens) (UniProt Q02750). The conditions noted are these: at 0.1 µM.
Assay [3] shares this target. The conditions noted are these: at 1 µM.
The target in assay [4] is Misshapen-like kinase 1 (Homo sapiens) (UniProt Q8N4C8). The following applies: at 0.1 µM.
Assay [5] shares this target. The following applies: at 1 µM.
Assay [6] has as its target T1, Serine/threonine-protein kinase 4 (Homo sapiens) (UniProt Q13043).
T1 sequence (whole entry): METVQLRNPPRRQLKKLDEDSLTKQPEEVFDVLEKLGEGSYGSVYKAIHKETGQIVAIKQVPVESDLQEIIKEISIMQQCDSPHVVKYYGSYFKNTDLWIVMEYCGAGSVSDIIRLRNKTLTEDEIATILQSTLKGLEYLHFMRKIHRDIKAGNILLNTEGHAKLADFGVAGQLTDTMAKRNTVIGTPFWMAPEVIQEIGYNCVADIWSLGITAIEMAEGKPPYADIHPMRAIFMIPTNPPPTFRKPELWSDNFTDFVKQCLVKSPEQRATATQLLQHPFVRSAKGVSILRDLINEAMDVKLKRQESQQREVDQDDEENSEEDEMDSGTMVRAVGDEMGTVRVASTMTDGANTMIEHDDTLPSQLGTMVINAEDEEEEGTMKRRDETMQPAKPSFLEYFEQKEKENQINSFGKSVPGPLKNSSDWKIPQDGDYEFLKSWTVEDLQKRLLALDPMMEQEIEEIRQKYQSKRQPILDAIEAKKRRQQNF
The following applies: at 0.1 µM.

Assay [7] addresses T1, Serine/threonine-protein kinase 4 (Homo sapiens). The following applies: at 1 µM.
Assay [8] addresses T2, Serine/threonine-protein kinase 3 (Homo sapiens) (UniProt Q13188).
T2 sequence (whole entry): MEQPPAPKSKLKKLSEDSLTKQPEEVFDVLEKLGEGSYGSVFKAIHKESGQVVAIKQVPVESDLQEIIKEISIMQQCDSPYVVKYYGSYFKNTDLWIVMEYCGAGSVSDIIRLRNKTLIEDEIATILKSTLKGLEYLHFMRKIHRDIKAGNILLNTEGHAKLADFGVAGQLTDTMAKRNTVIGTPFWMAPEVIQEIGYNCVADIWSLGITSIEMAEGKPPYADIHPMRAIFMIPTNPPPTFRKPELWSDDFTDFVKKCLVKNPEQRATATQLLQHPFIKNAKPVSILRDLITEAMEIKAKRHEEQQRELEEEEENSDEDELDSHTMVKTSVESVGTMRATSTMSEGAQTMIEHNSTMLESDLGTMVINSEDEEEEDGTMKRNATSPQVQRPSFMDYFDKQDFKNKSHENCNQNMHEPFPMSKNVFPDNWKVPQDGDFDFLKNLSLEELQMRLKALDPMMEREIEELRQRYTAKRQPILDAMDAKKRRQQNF
The following applies: at 0.1 µM.

Assay [9] has as its target T2, Serine/threonine-protein kinase 3 (Homo sapiens). The conditions noted are these: at 1 µM.
The target of assay [10] is Serine/threonine-protein kinase 26 (Homo sapiens) (UniProt Q9P289). The following applies: at 0.1 µM.
Assay [11] shares this target. The following applies: at 1 µM.
The target of assay [12] is Serine/threonine-protein kinase PAK 1 (Homo sapiens) (UniProt Q13153). The conditions noted are these: at 0.1 µM.
The target is the same in assay [13]. The following applies: at 1 µM.
For assay [14], the target named is Serine/threonine-protein kinase PAK 2 (Homo sapiens) (UniProt Q13177). The following applies: at 0.1 µM.
For assay [15] the target is unchanged. The conditions noted are these: at 1 µM.
Assay [16] has as its target Serine/threonine-protein kinase PAK 3 (Homo sapiens) (UniProt O75914). The conditions noted are these: at 0.1 µM.
Assay [17] has the same target. The conditions noted are these: at 1 µM.
The target of assay [18] is Serine/threonine-protein kinase PAK 5 (Homo sapiens) (UniProt Q9P286). The following applies: at 0.1 µM.
Assay [19] has the same target. The following applies: at 1 µM.
The target of assay [20] is Serine/threonine-protein kinase PAK 6 (Homo sapiens) (UniProt Q9NQU5). The conditions noted are these: at 0.1 µM.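 Further: mean PAK6 inhibition reported from the GSK PKIS screen.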
Serine/threonine-protein kinase PAK 6 (Homo sapiens), sequence (Q9NQU5 whole entry, looked up): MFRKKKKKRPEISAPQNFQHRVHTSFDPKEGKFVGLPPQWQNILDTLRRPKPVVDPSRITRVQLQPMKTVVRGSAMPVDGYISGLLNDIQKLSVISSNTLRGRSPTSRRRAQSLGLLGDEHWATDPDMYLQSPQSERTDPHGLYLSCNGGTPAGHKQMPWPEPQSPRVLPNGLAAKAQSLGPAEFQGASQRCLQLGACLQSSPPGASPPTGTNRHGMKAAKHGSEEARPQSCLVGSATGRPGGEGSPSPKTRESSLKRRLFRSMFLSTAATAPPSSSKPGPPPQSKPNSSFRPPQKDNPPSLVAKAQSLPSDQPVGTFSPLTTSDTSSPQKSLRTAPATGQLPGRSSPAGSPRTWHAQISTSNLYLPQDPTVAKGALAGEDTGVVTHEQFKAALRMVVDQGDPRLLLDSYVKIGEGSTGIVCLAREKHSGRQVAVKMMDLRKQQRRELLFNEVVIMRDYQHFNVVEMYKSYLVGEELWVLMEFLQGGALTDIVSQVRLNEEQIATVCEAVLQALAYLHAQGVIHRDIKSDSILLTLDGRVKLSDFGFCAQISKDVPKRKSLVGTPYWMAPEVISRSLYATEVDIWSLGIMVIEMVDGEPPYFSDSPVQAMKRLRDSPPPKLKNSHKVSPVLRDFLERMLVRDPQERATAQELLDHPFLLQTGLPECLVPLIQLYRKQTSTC

Serine/threonine-protein kinase PAK 3 (Homo sapiens), sequence (O75914 whole entry, looked up): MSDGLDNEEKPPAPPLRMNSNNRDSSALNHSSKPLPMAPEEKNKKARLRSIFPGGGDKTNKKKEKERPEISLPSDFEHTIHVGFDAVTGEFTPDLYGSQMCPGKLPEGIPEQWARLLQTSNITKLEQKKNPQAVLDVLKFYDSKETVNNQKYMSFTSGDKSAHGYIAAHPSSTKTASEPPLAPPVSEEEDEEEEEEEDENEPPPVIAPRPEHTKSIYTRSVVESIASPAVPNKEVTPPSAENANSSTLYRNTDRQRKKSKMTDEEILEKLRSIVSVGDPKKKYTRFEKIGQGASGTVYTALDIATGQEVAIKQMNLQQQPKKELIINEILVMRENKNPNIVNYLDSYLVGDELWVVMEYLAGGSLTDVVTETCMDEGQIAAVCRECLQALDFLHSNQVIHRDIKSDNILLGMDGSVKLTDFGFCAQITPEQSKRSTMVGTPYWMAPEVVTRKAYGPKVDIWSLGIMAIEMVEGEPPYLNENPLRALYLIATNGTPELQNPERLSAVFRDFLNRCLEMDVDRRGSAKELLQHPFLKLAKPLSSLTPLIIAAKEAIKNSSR
Serine/threonine-protein kinase 26 (Homo sapiens), sequence (Q9P289 2-416 limits assumed): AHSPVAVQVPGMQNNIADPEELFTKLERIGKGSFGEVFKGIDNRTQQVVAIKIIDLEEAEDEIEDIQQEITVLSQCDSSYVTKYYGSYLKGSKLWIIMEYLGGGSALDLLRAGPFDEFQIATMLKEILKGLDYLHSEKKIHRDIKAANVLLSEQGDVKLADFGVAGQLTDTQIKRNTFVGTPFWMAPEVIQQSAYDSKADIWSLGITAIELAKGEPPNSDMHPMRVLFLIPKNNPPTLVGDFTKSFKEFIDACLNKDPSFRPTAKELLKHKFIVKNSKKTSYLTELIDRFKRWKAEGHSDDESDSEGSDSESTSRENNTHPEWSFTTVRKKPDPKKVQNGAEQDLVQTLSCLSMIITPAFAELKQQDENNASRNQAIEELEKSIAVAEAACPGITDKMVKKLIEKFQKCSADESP
Mitogen-activated protein kinase kinase kinase kinase 4 (Homo sapiens), sequence (O95819 2-1239 limits assumed): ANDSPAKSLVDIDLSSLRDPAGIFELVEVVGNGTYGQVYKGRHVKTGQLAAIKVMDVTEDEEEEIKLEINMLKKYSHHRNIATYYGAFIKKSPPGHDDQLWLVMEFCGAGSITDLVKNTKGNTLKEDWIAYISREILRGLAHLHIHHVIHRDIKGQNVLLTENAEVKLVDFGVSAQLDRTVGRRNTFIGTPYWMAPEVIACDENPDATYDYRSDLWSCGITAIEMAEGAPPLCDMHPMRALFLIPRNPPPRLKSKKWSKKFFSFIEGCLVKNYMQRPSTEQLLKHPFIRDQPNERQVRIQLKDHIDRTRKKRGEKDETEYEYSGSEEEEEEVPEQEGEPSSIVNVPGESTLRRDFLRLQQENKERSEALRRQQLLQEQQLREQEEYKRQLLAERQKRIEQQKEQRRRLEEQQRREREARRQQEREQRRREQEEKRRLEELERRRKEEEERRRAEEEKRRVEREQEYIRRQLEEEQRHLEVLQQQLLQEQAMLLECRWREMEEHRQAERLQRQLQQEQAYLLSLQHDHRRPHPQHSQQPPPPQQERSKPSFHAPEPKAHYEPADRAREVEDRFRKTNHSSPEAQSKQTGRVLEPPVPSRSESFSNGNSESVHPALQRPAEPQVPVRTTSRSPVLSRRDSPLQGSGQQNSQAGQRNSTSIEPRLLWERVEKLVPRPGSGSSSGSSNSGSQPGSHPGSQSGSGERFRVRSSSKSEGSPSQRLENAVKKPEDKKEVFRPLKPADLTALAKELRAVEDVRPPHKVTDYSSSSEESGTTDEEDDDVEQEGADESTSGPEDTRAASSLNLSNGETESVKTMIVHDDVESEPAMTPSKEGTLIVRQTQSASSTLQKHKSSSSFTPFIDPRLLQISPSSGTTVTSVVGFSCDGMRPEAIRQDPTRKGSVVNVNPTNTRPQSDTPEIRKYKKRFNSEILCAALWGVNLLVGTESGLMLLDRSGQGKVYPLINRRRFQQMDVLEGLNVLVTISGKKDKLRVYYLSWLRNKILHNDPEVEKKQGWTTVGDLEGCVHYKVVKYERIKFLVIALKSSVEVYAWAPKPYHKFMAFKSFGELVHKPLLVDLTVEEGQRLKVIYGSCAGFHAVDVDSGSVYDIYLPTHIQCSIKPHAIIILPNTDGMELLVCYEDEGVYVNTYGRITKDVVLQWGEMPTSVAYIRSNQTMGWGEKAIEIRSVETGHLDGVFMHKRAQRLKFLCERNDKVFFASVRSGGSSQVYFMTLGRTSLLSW
Dual specificity mitogen-activated protein kinase kinase 1 (Homo sapiens), sequence (Q02750 whole entry): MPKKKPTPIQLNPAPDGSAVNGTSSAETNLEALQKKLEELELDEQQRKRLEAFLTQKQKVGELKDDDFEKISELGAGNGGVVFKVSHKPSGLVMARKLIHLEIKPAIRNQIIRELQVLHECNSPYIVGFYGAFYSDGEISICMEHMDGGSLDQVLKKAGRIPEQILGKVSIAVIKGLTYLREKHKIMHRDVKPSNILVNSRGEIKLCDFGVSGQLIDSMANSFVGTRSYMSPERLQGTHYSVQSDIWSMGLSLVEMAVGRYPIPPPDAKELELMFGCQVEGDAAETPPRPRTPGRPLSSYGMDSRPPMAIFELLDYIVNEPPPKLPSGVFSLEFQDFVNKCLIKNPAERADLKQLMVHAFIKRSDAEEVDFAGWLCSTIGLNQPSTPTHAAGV
Serine/threonine-protein kinase PAK 5 (Homo sapiens), sequence (Q9P286 whole entry, looked up): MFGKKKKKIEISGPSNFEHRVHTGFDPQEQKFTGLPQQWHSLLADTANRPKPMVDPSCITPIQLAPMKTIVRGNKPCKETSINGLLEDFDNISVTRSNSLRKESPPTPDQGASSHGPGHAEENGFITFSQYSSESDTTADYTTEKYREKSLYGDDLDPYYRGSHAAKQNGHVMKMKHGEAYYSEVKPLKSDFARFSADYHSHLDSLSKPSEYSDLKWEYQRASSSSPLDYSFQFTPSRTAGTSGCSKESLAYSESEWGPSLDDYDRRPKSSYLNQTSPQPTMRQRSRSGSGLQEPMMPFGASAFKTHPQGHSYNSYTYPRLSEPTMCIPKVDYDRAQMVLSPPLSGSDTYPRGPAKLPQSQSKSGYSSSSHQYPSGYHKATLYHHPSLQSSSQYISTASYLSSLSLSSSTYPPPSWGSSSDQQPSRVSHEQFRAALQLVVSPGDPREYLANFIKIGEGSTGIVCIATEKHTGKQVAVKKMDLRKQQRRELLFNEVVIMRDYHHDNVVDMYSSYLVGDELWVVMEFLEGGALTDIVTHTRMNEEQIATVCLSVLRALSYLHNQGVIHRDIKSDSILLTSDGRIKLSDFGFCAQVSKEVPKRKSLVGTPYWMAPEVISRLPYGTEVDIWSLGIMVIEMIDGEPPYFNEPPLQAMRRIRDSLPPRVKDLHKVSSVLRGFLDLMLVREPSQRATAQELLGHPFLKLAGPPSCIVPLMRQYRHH
Serine/threonine-protein kinase PAK 1 (Homo sapiens), sequence (Q13153 whole entry): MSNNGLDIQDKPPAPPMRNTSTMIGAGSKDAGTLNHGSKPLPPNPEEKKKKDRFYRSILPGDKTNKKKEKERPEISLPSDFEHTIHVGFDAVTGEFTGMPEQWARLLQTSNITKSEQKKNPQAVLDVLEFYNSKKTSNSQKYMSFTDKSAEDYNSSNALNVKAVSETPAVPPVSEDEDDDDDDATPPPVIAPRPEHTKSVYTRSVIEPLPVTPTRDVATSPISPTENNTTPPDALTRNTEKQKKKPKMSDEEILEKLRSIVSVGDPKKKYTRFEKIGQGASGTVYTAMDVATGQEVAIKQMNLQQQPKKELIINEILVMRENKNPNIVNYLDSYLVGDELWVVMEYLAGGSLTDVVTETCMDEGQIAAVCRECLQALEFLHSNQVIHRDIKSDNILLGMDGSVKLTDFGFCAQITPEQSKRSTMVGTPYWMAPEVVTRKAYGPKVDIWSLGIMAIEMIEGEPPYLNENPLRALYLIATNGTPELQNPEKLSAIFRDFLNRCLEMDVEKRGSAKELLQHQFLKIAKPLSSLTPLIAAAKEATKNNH

Usually inhibition stands for the drop in the measured response relative to a control, in per cent. For `COc1cc(N2CCN(C(C)C)CC2)ccc1Nc1nc(Nc2cccc(F)c2C(=O)O)c2cc[nH]c2n1`, the inhibition in [1] came to 10.1%; in assay [2], 4.86%; in assay [3], 2.88%; in assay [4], 4.85%; in [5], 9.35%; in assay [6] it was 5.23%. Further, the inhibition in assay [7] was 9.21%; in assay [8], 5.03%; in [9], 9.11%; in assay [10], -0.64%; in assay [11] it was 2.17%; in assay [12] it was 6.19%. In addition, the inhibition in assay [13] stood at 5.79%; in assay [14] it was 1.31%; in [15], 2.49%; in [16], 4.37%; in assay [17] it was 4.9%; in assay [18], 3.7%. The inhibition in assay [19] stood at 4.16%; in assay [20], 0.22%.
For the compound `FC(F)(F)CNc1nccc(-c2cnn3ncccc23)n1`, the inhibition is 3.37% in assay [1]; 1.61% in [2]; 2.41% in assay [3]; 3.42% in assay [4]; 3.44% in [5]; 3.65% in assay [6]. In addition, the inhibition in assay [7] is 3.82%; in assay [8], 6.06%; in [9], 6.67%; in [10] it was -0.96%; in assay [11], -0.52%; in assay [12], 0.97%. In addition, the inhibition in assay [13] was 6.19%; in [14] it was 0.24%; in assay [15] it was -0.87%; in [16] it was 4.27%; in assay [17], 3.14%; in assay [18], 1.55%. For the same compound, the inhibition in assay [19] is 1.35%; in [20], -2.63%.
As to `O=C(O[C@H]1CN[C@H](C#Cc2cc3ncnc(Nc4ccc5c(ccn5Cc5cc(F)ccc5F)c4)c3s2)C1)N1CCOCC1`, the inhibition was determined as 5.63% in [1]; 5.1% in assay [2]; 5.26% in assay [3]; 5.96% in [4]; 5.37% in assay [5]; 2.68% in [6]. The inhibition in assay [7] is 4.43%; in assay [8] it was 2.54%; in [9], 1.92%; in assay [10], -1.74%; in [11], 0.81%; in [12], 9.36%. For the same compound, the inhibition in assay [13] was 8.97%; in [14], 2.13%; in [15] it was 2.48%; in assay [16] it was 5.02%; in assay [17], 5.53%; in assay [18], -0.09%. For the same compound, the results for the inhibition in assay [19] and in assay [20] were -5.06% and -1.93%, respectively.
Take `Cc1cc(O)cc(C)c1/C=C/c1cncc(C(N)=O)c1`: the inhibition in assay [1] amounted to 13.9%; in assay [2], 2.17%; in assay [3] it was 3.39%; in [4] it was 4.8%; in [5] it was 7.34%; in assay [6] it was 2.44%. The inhibition in [7] was 7.28%; in [8], 2.17%; in [9], 4.31%; in assay [10], -0.63%; in assay [11] it was -0.01%; in assay [12], 1.07%. Besides, the inhibition in [13] was 3.22%; in assay [14], 0.07%; in [15] it was -0.24%; in [16], 2.43%; in assay [17] it was 2.79%; in assay [18], 9.11%. The figures for the inhibition in assay [19] and in assay [20] were 0.51% and 9.09%, respectively.
Regarding `CN(C)CCNC(=O)Nc1ccc(N(C)c2ccnc(Nc3ccc(CS(C)(=O)=O)cc3)n2)cc1`, the inhibition was 14.6% in assay [1]; 4.9% in assay [2]; 4.12% in assay [3]; 5.87% in [4]; 10.1% in [5]; 6.4% in assay [6]. Also, the inhibition in assay [7] is 11.4%; in assay [8], 6.63%; in assay [9], 6.98%; in [10], -0.89%; in assay [11] it was -2.49%; in assay [12] it was 4.61%. The inhibition in assay [13] came to 9.49%; in [14], 1.79%; in assay [15], 2.9%; in assay [16], 3.73%; in assay [17] it was 4.29%; in assay [18], 1.15%. Also, the inhibition in assay [19] is 6.27%; in assay [20], -1.56%.
For `COC(=O)Nc1nc2ccc(Oc3ccc(NC(=O)Nc4cc(C(F)(F)F)ccc4F)cc3)cc2s1`, the inhibition was 8.34% in assay [1]; 0.28% in assay [2]; 1.52% in assay [3]; 2.27% in assay [4]; 6.19% in [5]; -0.61% in assay [6]. Also, the inhibition in assay [7] is -1.63%; in [8], -0.86%; in assay [9] it was -0.3%; in assay [10], 0.45%; in [11], 1.71%; in assay [12], -2.89%. Also, the inhibition in assay [13] was 1.52%; in assay [14], -1.5%; in assay [15], -0.42%; in assay [16], -1.09%; in assay [17], 0.28%; in assay [18], 0.53%. The inhibition was -1.37% in [19] and 2.82% in [20].

The values above are taken from ChEMBL document CHEMBL1961873, “Compounds: GSK PKIS; Assays: Nanosyn kinase panel” (2012).
